The source of these data is PubChem BioAssay (NCI).

The nature of this assay: NCI Yeast Anticancer Drug Screen. Data for the mlh1 rad18 strain (AID 175). To be noted: S. cerevisiae mlh1 rad18 strain growth inhibition, stronger effect = higher value. How it is done:
Growth inhibition of yeast strains with defined genetic alterations is measured as a screen for potential anti-cancer activity. Selected strains with alterations in DNA damage repair or cell cycle control were exposed to compounds and growth inhibition was measured relative to vehicle treated controls. The strain used in this assay is mlh1 rad18

[1] abbreviates: at 5.0 µM (retest, dose inferred, filed as 0.5).
Setting [2] is: at 50.0 µM (retest, dose inferred, filed as 5.0).

Structures are written as SMILES. Compounds without any hit were thinned out: in the full panel of roughly 79,000, 15% have a hit. Unmarked numbers belong to inactive results. Active and inactive are the calls of the source. Rule as the data show it: active = growth inhibition above about 70%; inactive = the rest.

Consider `N#C/C(=C\c1ccccc1)c1ccccc1F`, for which the growth inhibition was 22% under setting [1], 96% (active) under setting [2] and 67% (at 50.0 µM).

On to `CCN(CC)CC(O)c1cc(-c2ccc(Cl)cc2)nc2c(-c3ccccc3)cccc12` (stereo unspecified), for which the growth inhibition is 59% under setting [1], 96% (active) under setting [2] and 99.2% (active) (at 50.0 µM).

For the molecule `On1cnc(=S)c2[nH]cnc21`, the growth inhibition under setting [1] is 60%, the growth inhibition under setting [2] is 98% (active) and the growth inhibition (at 50.0 µM) is 7.7%.

On to `CC(=O)C1(O)Cc2c(O)c3c(c(O)c2C(OC2CC(N)C(O)C(C)O2)C1)C(=O)c1ccccc1C3=O` (stereo unspecified), for which the growth inhibition reads like this: under setting [1], -33%; under setting [2], 54%.

As for `Cc1ccc(N=Nc2ccc(O)c(C)c2)cc1`, the growth inhibition was 37% under setting [1], 51% under setting [2] and 91.9% (active) (at 50.0 µM).

On to `CCCCCCCCN1C(=O)c2ccccc2C1=O`, for which the growth inhibition reads like this: under setting [1], -2%; under setting [2], 62%; (at 50.0 µM) 91% (active).

As to `COc1cc(/C=C/c2sc3ccccc3[n+]2C)ccc1N(C)C`, the growth inhibition under setting [1] was -11%, the growth inhibition under setting [2] was -6% and the growth inhibition (at 50.0 µM) is 92.5% (active).

`O=C1CC(=O)N(C2CCCCC2)C(=O)N1c1ccccc1S(=O)(=O)Oc1ccccc1`: the growth inhibition is, setting by setting: under setting [1], 61%; under setting [2], 100% (active); (at 50.0 µM) 41.4%.

With `C/C(=N\NC(=S)NC1CCCC1)c1ccccn1`, the growth inhibition runs as follows: under setting [1], 13%; under setting [2], 98% (active); (at 50.0 µM) 91.5% (active).

As for `Cc1ccccc1NC(=O)Cc1csc(N/N=C2\NC(=O)/C(=C/c3cccc([N+](=O)[O-])c3)S2)n1`, the growth inhibition under setting [1] is 13%, the growth inhibition under setting [2] was 42% and the growth inhibition (at 50.0 µM) was 60.5%.

Take `CCCCOC(=O)CSSCC(=O)OCCCC`: the growth inhibition reads like this: under setting [1], 40%; under setting [2], 99% (active); (at 50.0 µM) 90.2% (active).

On to `COC(=O)c1ccc2c(c1)Cc1ccccc1-2`, for which the growth inhibition under setting [1] was -2%, the growth inhibition under setting [2] was 6% and the growth inhibition (at 50.0 µM) is 45.6%.

In the case of `COc1ccc2c(c1)[nH]c1c(/C=C/c3ccccc3)nccc12`, the growth inhibition runs as follows: under setting [1], 29%; under setting [2], 95% (active); (at 50.0 µM) 89.5% (active).

Turning to `Clc1c(Cl)c(Cl)c2n[nH]nc2c1Cl`, the growth inhibition under setting [1] was 100% (active), the growth inhibition under setting [2] was 100% (active) and the growth inhibition (at 50.0 µM) is 37.5%.
